# Inconclusive results are not listed. Entries that show only a call come without a potency. Unmarked numbers belong to inactive results. Active and inactive are the calls of the source. Unless noted, calls come from the whole dose curve; as a rule, active = well fitted curve in the direction sought with a large enough effect in the repeat runs; inconclusive = weak or mixed curves; inactive = no such curve, though single readings can be large; an effect the other way counts as inactive or inconclusive.
# How the values were obtained:
# [1] = qHTS assay to identify aromatase inhibitors - cell viability counter screen (AID 743084);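 note: cells stimulated with testosterone during compound exposure; nearly all actives have a fitted effect of over 55% in size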
# [2] = biological target: Aryl hydrocarbon receptor (Homo sapiens) (UniProt P35869); test: qHTS assay to identify small molecule that activate the aryl hydrocarbon receptor (AhR) signaling pathway (AID 743085); note: nearly all actives have a fitted effect of over 15% in size; note: potency is the fitted concentration of half-maximal effect;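 for activation: HG2L7.5c1 human HepG2 liver cells with stably integrated DRE-driven firefly reporter; series mostly up to about 70 µM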
# Chain of Aryl hydrocarbon receptor (Homo sapiens) (P35869 whole entry, looked up): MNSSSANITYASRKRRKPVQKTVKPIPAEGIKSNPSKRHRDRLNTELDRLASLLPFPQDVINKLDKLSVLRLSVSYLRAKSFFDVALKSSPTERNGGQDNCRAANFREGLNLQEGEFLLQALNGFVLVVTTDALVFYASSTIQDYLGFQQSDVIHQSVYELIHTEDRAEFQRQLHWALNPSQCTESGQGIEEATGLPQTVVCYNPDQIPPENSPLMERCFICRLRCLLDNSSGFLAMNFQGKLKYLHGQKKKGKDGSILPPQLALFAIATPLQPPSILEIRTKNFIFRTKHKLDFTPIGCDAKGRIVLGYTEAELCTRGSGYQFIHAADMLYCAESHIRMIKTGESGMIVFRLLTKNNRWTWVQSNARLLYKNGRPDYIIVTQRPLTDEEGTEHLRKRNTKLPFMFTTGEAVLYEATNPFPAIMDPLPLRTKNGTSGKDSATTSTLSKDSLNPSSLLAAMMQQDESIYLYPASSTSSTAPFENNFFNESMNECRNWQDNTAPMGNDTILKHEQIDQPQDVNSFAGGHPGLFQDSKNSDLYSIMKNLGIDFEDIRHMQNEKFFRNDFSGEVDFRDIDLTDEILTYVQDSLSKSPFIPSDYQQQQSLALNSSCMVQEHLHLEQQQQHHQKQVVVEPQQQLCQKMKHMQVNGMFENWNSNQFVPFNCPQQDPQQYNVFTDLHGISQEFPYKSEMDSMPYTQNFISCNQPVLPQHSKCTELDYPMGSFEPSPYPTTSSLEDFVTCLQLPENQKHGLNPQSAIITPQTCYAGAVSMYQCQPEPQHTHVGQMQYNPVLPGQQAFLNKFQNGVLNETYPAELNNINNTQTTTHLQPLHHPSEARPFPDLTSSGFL
# In short: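 Reporter assay in engineered HepG2 line HG2L7.5c1, whose plasmid carries twenty dioxin responsive elements upstream of firefly luciferase. Treatment lasted 24 h at 37C; ONE-Glo luminescence gauged induction.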
# [3] = qHTS assay to identify small molecule that activate the aryl hydrocarbon receptor (AhR) signaling pathway - cell viability counter screen (AID 743086);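 note: HepG2 liver cells carrying the AhR DRE luciferase reporter; series mostly up to about 70 µM; nearly all actives have a fitted effect of over 45% in size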
# In short: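 HepG2-AhR-luc (HG2L7.5c1) cells, 4000/well, were preincubated 5 h at 37C, exposed to compound in qHTS format for 24 hr at 37C, then given CellTiter-Fluor for 30 min; viability was read as fluorescence in the reporter wells.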
# [4] = biological target: Peroxisome proliferator-activated receptor gamma (Homo sapiens) (UniProt P37231); test: qHTS assay to identify small molecule agonists of the peroxisome proliferator-activated receptor gamma (PPARg) signaling pathway (AID 743094; active = well fitted activation curve with a large enough effect in the signal ratio in the repeat runs, not every such curve was filed as active; the % refers to the signal ratio)
# Chain of Peroxisome proliferator-activated receptor gamma (Homo sapiens) (P37231 whole entry, looked up): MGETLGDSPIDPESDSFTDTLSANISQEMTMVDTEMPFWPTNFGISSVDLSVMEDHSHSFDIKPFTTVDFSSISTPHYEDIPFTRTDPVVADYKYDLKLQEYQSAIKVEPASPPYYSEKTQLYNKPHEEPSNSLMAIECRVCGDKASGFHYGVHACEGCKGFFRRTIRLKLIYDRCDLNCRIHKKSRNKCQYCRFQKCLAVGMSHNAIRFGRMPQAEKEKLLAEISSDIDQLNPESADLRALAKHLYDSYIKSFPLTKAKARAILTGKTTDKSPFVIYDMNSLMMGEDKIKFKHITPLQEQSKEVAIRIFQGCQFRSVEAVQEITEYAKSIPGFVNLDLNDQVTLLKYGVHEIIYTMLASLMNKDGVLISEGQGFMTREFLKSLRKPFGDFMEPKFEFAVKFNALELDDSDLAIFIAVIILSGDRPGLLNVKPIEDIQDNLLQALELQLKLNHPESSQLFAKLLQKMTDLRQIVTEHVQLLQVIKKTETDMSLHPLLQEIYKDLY
# In short: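 GeneBLAzer PPARg UAS-bla HEK293H cells were plated, rested 5 h, then exposed to compounds for 17 h at 37C. Beta-lactamase activity was read by LiveBLAzer B/G FRET substrate fluorescence after 1 h at room temperature.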
# [5] = biological target: Peroxisome proliferator-activated receptor gamma (Homo sapiens) (UniProt P37231); test: qHTS assay to identify small molecule antagonists of the peroxisome proliferator-activated receptor gamma (PPARg) signaling pathway (AID 743191; calls by dose curve; note: series mostly up to about 63 µM; nearly all actives have a fitted effect of over 30% in size)
# In short: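 GeneBLAzer PPARg UAS-bla HEK293H cells carrying a UAS-driven beta-lactamase reporter were plated at 3000 cells/well, preincubated 5 h at 37C, then given compound for 17 h at 37C; LiveBLAzer B/G FRET substrate was read after 1 h at room temperature.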
# [6] = qHTS assay to identify small molecule antagonists of the peroxisome proliferator-activated receptor gamma (PPARg) signaling pathway - cell viability counter screen (AID 743194); note: nearly all actives have a fitted effect of over 55% in size
# In short: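 PPARg-UAS-bla HEK293H cells were plated, rested 5 h at 37 C, then treated with compounds plus rosiglitazone (50 nM final) for 17 h at 37 C; viability was then read by CellTiter-Glo luminescence after 30 min at room temperature.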
# [7] = qHTS assay for small molecule agonists of the antioxidant response element (ARE) signaling pathway (AID 743202; active = well fitted activation curve with a large enough effect in the signal ratio in the repeat runs, not every such curve was filed as active; the % refers to the signal ratio)
# In short: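 Read-out: LiveBLAzer B/G FRET substrate fluorescence after 2 h at room temperature, following 16 h compound treatment at 37 C of HepG2 cells carrying an ARE-driven beta-lactamase reporter.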
# [8] = qHTS assay for small molecule agonists of the antioxidant response element (ARE) signaling pathway - cell viability counter screen (AID 743203; calls by dose curve; note: nearly all actives have a fitted effect of over 55% in size)
# In short: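 ARE-bla HepG2 cells were plated, rested 5 h at 37C/5% CO2, then exposed to compounds in DMSO for 16 h. Viability was read as CellTiter-Glo luminescence after 30 min at room temperature, in the same wells as the ARE screen.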
# [9] = qHTS assay for small molecule activators of the heat shock response signaling pathway - cell viability counter screen (AID 743209); note: nearly all actives have a fitted effect of over 50% in size
# In short: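 HSE-bla HeLa cells plated overnight, then exposed to Tox21 compounds (23 nL in DMSO) for 5 h at 37 C. After the bla reporter read, CellTiter-Glo was added in the same wells and luminescence read after 30 min at room temperature.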
# [10] = qHTS assay for small molecule activators of the heat shock response signaling pathway (AID 743210; active = well fitted activation curve with a large enough effect in the signal ratio in the repeat runs, with a control signal flat, not every such curve was filed as active; the % refers to the signal ratio; note: series mostly up to about 63 µM)
# In short: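 HSE-bla HeLa cells (beta-lactamase reporter under heat shock response elements) were exposed to compounds for 5 h at 37 C, then loaded with LiveBLAzer B/G FRET substrate for 2.5 h at room temperature before fluorescence reading.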
compound,measurement,setting,value
CC(C)(O)c1ccccc1,Potency,[1],inactive
same,Potency,[2],inactive
same,Potency,[3],inactive
same,outcome,[4],inactive
same,outcome,[5],inactive
same,Potency,[6],inactive
same,Potency,[7],inactive
same,outcome,[8],inactive
same,outcome,[9],inactive
CCCCCCCCN(C)CCCCCCCC,Potency,[1],inactive
same,Potency,[2],inactive
same,Potency,[3],inactive
same,outcome,[4],inactive
same,outcome,[5],inactive
same,Potency,[6],inactive
same,Potency,[7],inactive
same,outcome,[8],inactive
same,outcome,[9],inactive
same,outcome,[10],inactive
CCCCOCC(C)OCC(C)O (stereo unspecified),Potency,[1],inactive
same,Potency,[2],inactive
same,Potency,[3],inactive
same,outcome,[4],inactive
same,outcome,[5],inactive
same,Potency,[6],inactive
same,Potency,[7],inactive
same,outcome,[8],inactive
same,outcome,[9],inactive
same,outcome,[10],inactive
Cc1ccccc1Br,Potency,[1],inactive
same,Potency,[2],inactive
same,Potency,[3],inactive
same,outcome,[4],inactive
same,outcome,[5],inactive
same,Potency,[6],inactive
same,Potency,[7],inactive
same,outcome,[8],inactive
same,outcome,[9],inactive
same,outcome,[10],inactive
C=C(C)[C@@H]1CCC2=CC(=O)C[C@@H](C)[C@]2(C)C1,Potency,[1],inactive
same,Potency,[2],inactive
same,Potency,[3],inactive
same,outcome,[4],inactive
same,outcome,[5],inactive
same,Potency,[6],inactive
same,Potency,[7],inactive
same,outcome,[8],inactive
same,outcome,[9],inactive
same,outcome,[10],inactive
COc1cccc(OC)c1,Potency,[1],inactive
same,Potency,[2],inactive
same,Potency,[3],inactive
same,outcome,[4],inactive
same,outcome,[5],inactive
same,Potency,[6],inactive
same,Potency,[7],inactive
same,outcome,[8],inactive
same,outcome,[9],inactive
FC(F)(F)C(F)(F)C(F)(F)C(F)(F)C(F)(F)C(F)(F)C(F)(F)C(F)(F)C(F)(F)C(F)(F)F,"activity change, negative = cytotoxicity",[1],5.22% [at 8.47 µM]
same,activation,[2],0.197% [at 8.47 µM]
same,"viability change, negative = cytotoxic",[3],24.8% [at 8.47 µM]
same,activation,[4],-0.797% [at 7.08 µM]
same,"ratio activity, negative = inhibition",[5],-8.26% [at 5.95 µM]
same,"activity change, negative = cytotoxicity",[6],1.8% [at 5.95 µM]
same,activation,[7],0.659% [at 8.36 µM]
same,"viability change, negative = cytotoxic",[8],0.46% [at 8.36 µM]
same,"activity change, negative = cytotoxicity",[9],3.17% [at 5.95 µM]
same,activation,[10],2.05% [at 5.95 µM]
COCc1ccc(COC)cc1,Potency,[1],inactive
same,Potency,[2],inactive
same,Potency,[3],inactive
same,outcome,[4],inactive
same,outcome,[5],inactive
same,Potency,[6],inactive
same,Potency,[7],inactive
same,outcome,[8],inactive
same,outcome,[9],inactive
same,outcome,[10],inactive
CCCC(C)C(=O)O (stereo unspecified),Potency,[1],inactive
same,Potency,[2],inactive
same,Potency,[3],inactive
same,outcome,[4],inactive
same,outcome,[5],inactive
same,Potency,[6],inactive
same,Potency,[7],inactive
same,outcome,[8],inactive
CCCCN(CCO)CCO,Potency,[1],inactive
same,Potency,[2],inactive
same,Potency,[3],inactive
same,outcome,[4],inactive
same,outcome,[5],inactive
same,Potency,[6],inactive
same,Potency,[7],inactive
same,outcome,[8],inactive
same,outcome,[9],inactive
same,outcome,[10],inactive
NC(=O)c1c(Cl)cccc1Cl,Potency,[1],inactive
same,Potency,[2],inactive
same,Potency,[3],inactive
same,outcome,[4],inactive
same,outcome,[5],inactive
same,Potency,[6],inactive
same,Potency,[7],inactive
same,outcome,[8],inactive
same,outcome,[9],inactive
same,outcome,[10],inactive
OCC(CO)(CO)COCC(CO)(CO)CO,Potency,[1],inactive
same,Potency,[2],inactive
same,Potency,[3],inactive
same,outcome,[4],inactive
same,outcome,[5],inactive
same,Potency,[6],inactive
same,Potency,[7],inactive
same,outcome,[8],inactive
same,outcome,[9],inactive
same,outcome,[10],inactive
OCCN1C[C@H](O)[C@@H](O)[C@H](O)[C@H]1CO,Potency,[1],inactive
same,Potency,[2],inactive
same,Potency,[3],inactive
same,outcome,[4],inactive
same,outcome,[5],inactive
same,Potency,[6],inactive
same,Potency,[7],inactive
same,outcome,[8],inactive
same,outcome,[9],inactive
same,outcome,[10],inactive
CCCc1ccccc1O,Potency,[1],inactive
same,Potency,[2],inactive
same,Potency,[3],inactive
same,outcome,[4],inactive
same,outcome,[5],inactive
same,Potency,[6],inactive
same,outcome,[8],inactive
same,outcome,[9],inactive
NCCNC(=O)c1ccc(Cl)cn1,Potency,[1],inactive
same,Potency,[2],inactive
same,Potency,[3],inactive
same,outcome,[4],inactive
same,outcome,[5],inactive
same,Potency,[6],inactive
same,Potency,[7],inactive
same,outcome,[8],inactive
same,outcome,[9],inactive
same,outcome,[10],inactive
C#CC(O)CCCCC (stereo unspecified),Potency,[1],inactive
same,Potency,[2],inactive
same,Potency,[3],inactive
same,outcome,[4],inactive
same,Potency,[6],inactive
same,Potency,[7],inactive
same,outcome,[8],inactive
same,outcome,[9],inactive
same,outcome,[10],inactive
COC(=O)CCCC(=O)O,Potency,[1],inactive
same,Potency,[2],inactive
same,Potency,[3],inactive
same,outcome,[4],inactive
same,outcome,[5],inactive
same,Potency,[6],inactive
same,outcome,[8],inactive
same,outcome,[9],inactive
same,outcome,[10],inactive
C[N+](C)(C)CC[N+]1(C)Cc2c(Cl)c(Cl)c(Cl)c(Cl)c2C1,Potency,[1],inactive
same,Potency,[2],inactive
same,Potency,[3],inactive
same,outcome,[4],inactive
same,outcome,[5],inactive
same,Potency,[6],inactive
same,outcome,[8],inactive
same,outcome,[9],inactive
same,outcome,[10],inactive
C1COCCO1,Potency,[1],inactive
same,Potency,[2],inactive
same,Potency,[3],inactive
same,outcome,[4],inactive
same,outcome,[5],inactive
same,Potency,[6],inactive
same,outcome,[8],inactive
same,outcome,[9],inactive
same,outcome,[10],inactive
O=C(O)c1ccccc1S,Potency,[1],inactive
same,Potency,[2],inactive
same,Potency,[3],inactive
same,outcome,[4],inactive
same,outcome,[5],inactive
same,Potency,[6],inactive
same,outcome,[8],inactive
same,outcome,[9],inactive
same,outcome,[10],inactive
C=CCOc1nc(OCC=C)nc(OCC=C)n1,Potency,[1],inactive
same,Potency,[2],54.5 µM (active)
same,Potency,[3],inactive
same,outcome,[4],inactive
same,outcome,[5],inactive
same,outcome,[8],inactive
same,outcome,[9],inactive
same,outcome,[10],inactive
CN(C)CCn1nnnc1SCC1=C(C(=O)O)N2C(=O)[C@@H](NC(=O)Cc3csc(N)n3)[C@H]2SC1,Potency,[1],inactive
same,Potency,[2],inactive
same,Potency,[3],inactive
same,outcome,[4],inactive
same,outcome,[5],inactive
same,Potency,[6],inactive
same,outcome,[8],inactive
same,outcome,[10],inactive
CC(C)N1C(=O)c2ccccc2C1=O,Potency,[1],inactive
same,Potency,[2],inactive
same,Potency,[3],inactive
same,outcome,[4],inactive
same,outcome,[5],inactive
same,Potency,[6],inactive
same,outcome,[8],inactive
same,outcome,[9],inactive
same,outcome,[10],inactive
O=C1OC(=O)c2cc([N+](=O)[O-])ccc21,Potency,[1],inactive
same,Potency,[2],inactive
same,Potency,[3],inactive
same,outcome,[4],inactive
same,outcome,[5],inactive
same,Potency,[6],inactive
same,outcome,[8],inactive
same,outcome,[10],inactive
CCO[Si](CCCN=C=O)(OCC)OCC,Potency,[1],inactive
same,Potency,[2],inactive
same,Potency,[3],inactive
same,outcome,[4],inactive
same,outcome,[5],inactive
same,Potency,[6],inactive
same,outcome,[8],inactive
same,outcome,[9],inactive
same,outcome,[10],inactive

# Source: PubChem BioAssay (Tox21)
